From PubChem BioAssay
HTT prom inh – HTT promoter inhibition; HEK293 HTT promoter firefly luciferase reporter, 24 h; actives 0.93% (n = 48,000); Potency, µM (series often up to 57.5 µM), hits mostly inhibitors; note: nearly all actives have a fitted effect of over 50% in size
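HEK293 cells carrying firefly luciferase reporters were seeded at 2,500 per well in Opti-MEM and cultured for 24 h. They were then treated with compounds at up to 57.5 uM final for 24 h at 37 degrees C before Dual-Glo luminescence readout.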
GALC G270D up – enhancers of human galactocerebrosidase G270D mutant activity in cells. 145M-Twi-hGALC-G270D cells (Twitcher mouse brain line with human GALC G270D), HMU-beta-Gal fluorescence, 48 h. Potency, µM (titrated, usually from 57.5 µM), actives largely listed as activators. actives 0.1% (n = 45,000). AID 1159614; note: nearly all actives have a fitted effect of over 65% in size
Target sequence (P54803 whole entry G286D): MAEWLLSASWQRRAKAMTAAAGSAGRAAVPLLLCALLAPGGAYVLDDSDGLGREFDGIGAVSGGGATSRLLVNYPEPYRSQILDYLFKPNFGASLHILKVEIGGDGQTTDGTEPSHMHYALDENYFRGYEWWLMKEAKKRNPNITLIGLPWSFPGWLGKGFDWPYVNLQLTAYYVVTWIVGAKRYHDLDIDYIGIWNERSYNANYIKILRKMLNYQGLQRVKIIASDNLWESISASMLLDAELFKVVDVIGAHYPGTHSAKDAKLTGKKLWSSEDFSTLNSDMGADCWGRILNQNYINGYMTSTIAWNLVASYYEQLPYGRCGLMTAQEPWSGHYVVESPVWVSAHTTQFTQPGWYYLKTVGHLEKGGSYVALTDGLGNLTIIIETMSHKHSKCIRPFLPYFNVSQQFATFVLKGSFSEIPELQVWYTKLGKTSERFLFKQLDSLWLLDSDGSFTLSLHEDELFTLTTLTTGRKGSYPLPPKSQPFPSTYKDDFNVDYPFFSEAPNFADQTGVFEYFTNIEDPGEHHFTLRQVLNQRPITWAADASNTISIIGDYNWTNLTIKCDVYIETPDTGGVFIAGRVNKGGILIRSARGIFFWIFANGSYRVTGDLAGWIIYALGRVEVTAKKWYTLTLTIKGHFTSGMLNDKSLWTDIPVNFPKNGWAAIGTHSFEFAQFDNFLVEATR
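Fluorescence readout: HMU-β-gal cleavage by mutant GALC (0.1 mM final, citrate/phosphate pH 5.2 with 1 mg/mL taurocholate), stopped with carbonate/bicarbonate plus Triton X-100. Cells: murine Twitcher 145M-Twi expressing human G270D GALC; qHTS for activators.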
HTT-AS promoter – HTT-AS promoter activation. HEK293 HTT-AS promoter firefly luciferase reporter, 24 h; response scale: percent change from vehicle, -100% = no light. Potency, µM (highest dose often 57.5 µM), hits mostly activators. actives 0.24% (n = 48,000). AID 1508624; note: nearly all actives have a fitted effect of over 55% in size
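HEK293 luciferase promoter-reporter cells (2,500/well) plated 24 h, then compounds added at up to 57.5 uM final for 24 h at 37 °C. Firefly luminescence by Dual-Glo, normalized to vehicle (0%) and zero RLU (-100%).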
Of the large screens only hits and unclear results are named; the others gave an inactive call; ! = a repeat was not active. A selection: hits, their analogues and other compounds. The true share with any hit is near 1.3%. Calls come from the whole dose curve; as a rule, active = well fitted curve in the direction sought with a large enough effect; inconclusive = small, poorly fitted or top-dose-only effect, or another doubt; inactive = no such curve, though single readings can be large; an effect the other way counts as inactive or inconclusive.

COc1cc(CN(C(=O)COc2ccc(Br)cc2)c2ccccn2)cc(OC)c1OC	HTT prom inh 32µM
CCOc1ccc(CNC(=O)C2CCCN(c3nn4cc(-c5ccc(F)cc5)nc4s3)C2)cc1 (stereo not given)	HTT prom inh inconclusive
CCOc1ccc(S(=O)(=O)N(C(=O)c2ccncc2)c2ccc3oc(C)c(C(=O)OC)c3c2)cc1	HTT prom inh 2µM
COc1cccc(C(=O)Nc2ccc(-c3nc4ccc(C)cc4s3)cc2)c1OC	none
O=C(CN(c1cccc(C(F)(F)F)c1)S(=O)(=O)c1ccccc1)Nc1cccc(Cl)c1	HTT prom inh 28µM
CCOc1cc2ncc(C#N)c(Nc3ccc(OCc4ccccn4)c(Cl)c3)c2cc1NC(=O)C=CCN(C)C	none (no result: GALC G270D up)
CC(=O)Nc1cccc(-n2c(=O)n(C3CC3)c(=O)c3c(Nc4ccc(I)cc4F)n(C)c(=O)c(C)c32)c1	none (no result: GALC G270D up)
Fc1ccc(Nc2nc3nonc3nc2Nc2cccc(C(F)(F)F)c2)cc1	HTT prom inh 1.3µM
COc1ccc2nc(NC(=O)c3cc(=O)c4ccccc4o3)sc2c1	HTT-AS promoter 3.2µM
CCc1ccc(C2=C(C)C(N3CCC(C(=O)Nc4cccc(OC)c4)CC3)=NS2(=O)=O)cc1	none
Cc1ccc2nc(NC(=O)c3cc(=O)c4cc(C)c(C)cc4o3)sc2c1	none
Cc1ccc(CCNc2ncnc3onc(C)c23)cc1	HTT prom inh inconclusive
NCc1c[nH]c(=S)n1[C@H]1CCc2c(F)cc(F)cc2C1	none (no result: GALC G270D up)
O=C(CN(c1ccc(Cl)c(C(F)(F)F)c1)S(=O)(=O)c1ccccc1)Nc1cccnc1	none
Cc1noc2ncnc(NCCc3ccccc3)c12	HTT prom inh 14µM
CCc1ccc(CN(C(=O)c2cc3ccccc3oc2=O)C2CCS(=O)(=O)C2)cc1 (stereo not given)	HTT-AS promoter 3.5µM
Cn1c(=O)c2c(ncn2CCO)n(C)c1=O	none
COc1ccc(S(=O)(=O)N(C(=O)c2ccncc2)c2ccc3oc(C)c(C(C)=O)c3c2)cc1	HTT prom inh 14µM
O=C(O)c1ccc(-c2cc3cccnc3c(-c3ccc4nonc4c3)n2)cc1	none (no result: GALC G270D up)
CC(C)Oc1cc(Nc2nc(N[C@@H](C)c3ccc(F)cn3)ncc2Cl)[nH]n1	HTT prom inh inconclusive (no result: GALC G270D up)
CC1(c2ccccc2)CC(C)(C)N(C(=O)c2cccc(Cl)c2)c2ccccc21 (stereo not given)	HTT prom inh inconclusive
CCc1ccc(CNC(=O)C2CCCN(c3nn4cc(-c5ccc(F)cc5)nc4s3)C2)cc1 (stereo not given)	HTT prom inh 4µM
COc1cc([C@@H]2c3cc4c(cc3[C@@H](O[C@@H]3O[C@@H]5CO[C@@H](C)O[C@@H]5[C@H](O)[C@@H]3O)[C@H]3COC(=O)[C@H]23)OCO4)cc(OC)c1O	none (no result: GALC G270D up)
Cc1ccc(CN2CCCn3nc(C(=O)NCc4ccc(OC(C)C)cc4)cc3C2=O)cc1	HTT prom inh 18µM
COc1cccc(CN2CCc3nc(N4CCN(c5ncccn5)CC4)ncc3C2)c1	HTT prom inh 25µM
OCCCc1ccccc1	none
COc1ccccc1Nc1ncc2c(n1)CCN(CC(C)C)C2	HTT-AS promoter 13µM
O=C(C=CC#Cc1cccc(NS(=O)(=O)c2ccccc2)c1)NO	none (no result: GALC G270D up)
CCc1ccc(S(=O)(=O)N(C(=O)c2ccncc2)c2ccc3oc(C)c(C(=O)OC)c3c2)cc1	HTT prom inh 13µM
CCNC(=O)Nc1ccc(Oc2ncnc(N)c2C=NOC)cc1Cl	none (no result: GALC G270D up)
COc1cccc(CN2CCc3nc(N4CCN(C)CC4)ncc3C2)c1	none
CCCOc1ccccc1C(=O)Nc1ccc(-c2nc3ccc(C)cc3s2)cc1	HTT-AS promoter 2.2µM
CNC(=O)c1cc(COc2nnc(Nc3ccc(Cl)cc3)c3ccoc23)ccn1	none (no result: GALC G270D up)
COc1cc(CN(C(=O)COc2ccc(C)cc2)c2ccccn2)cc(OC)c1OC	HTT prom inh inconclusive
Cc1ccc(C(N)=O)cc1Nc1nccc(-c2cn(C(C)C)c3cnccc23)n1	HTT prom inh inconclusive (no result: GALC G270D up)
CCOC(=O)c1c(C)oc2ccc(N(C(C)=O)S(=O)(=O)c3c(C)cc(C)cc3C)cc12	none
CCCCC(=O)N(c1ccc2oc(C)c(C(C)=O)c2c1)S(=O)(=O)c1ccc(F)cc1C	none
Cc1cnn(C)c1C(=O)Nc1cc(Nc2ccc3c(C=Cc4ccccn4)n[nH]c3c2)ccc1F	HTT prom inh inconclusive (no result: GALC G270D up)
Fc1cc(-c2cccc3ncc(-c4cnn(C5CCNCC5)c4)nc23)cc(F)c1CN1CCOCC1	none (no result: GALC G270D up)
CCCNC(=O)[C@H]1O[C@H]1C(=O)N[C@H](C(=O)N1CCC[C@@H]1C(=O)OC)C(C)CC (stereo not given in full)	none (no result: GALC G270D up)
COc1ccccc1Nc1ncc2c(n1)CCN(Cc1cc(F)cc(F)c1)C2	HTT prom inh inconclusive
COC(=O)c1c(C)oc2ccc(N(C(=O)c3ccncc3)S(=O)(=O)c3ccc(OC)cc3)cc12	HTT prom inh 2.2µM
Cc1ccc2c(c1)N(C(=O)c1ccc(F)cc1)C(C)(C)CC2(C)c1ccccc1 (stereo not given)	HTT prom inh 28µM
Cn1cc(-c2[nH]c3cc(NC(=O)[C@H](N)C4CCCCC4)cc4c3c2C=NNC4=O)cn1	HTT prom inh inconclusive (no result: GALC G270D up)
COc1ccc(-c2ccc3c(N4CCOC[C@H]4C)nc(N4CCOC[C@H]4C)nc3n2)cc1CO	HTT prom inh inconclusive (no result: GALC G270D up)
CC(=O)c1c(C)oc2ccc(N(C(=O)c3ccncc3)S(=O)(=O)c3ccc(C)cc3C)cc12	HTT prom inh 28µM
CC1(C)S[C@H]2[C@H](NC(=O)[C@@H](N)c3ccc(O)cc3)C(=O)N2[C@@H]1C(=O)O	none (no result: GALC G270D up)
Cc1cn2cc(C(=O)N(C)CCO)cc(N[C@@H]3CCOc4cccc(C)c43)c2n1	none (no result: GALC G270D up)
N=C1SC(=Cc2ccc(-c3ccc4c(c3)C(=O)NC4=O)o2)C(=O)N1c1ccc(Br)cc1	none (no result: GALC G270D up)
COc1ccc(S(=O)(=O)Nc2cccnc2Nc2ccc(O)cc2)cc1	HTT prom inh inconclusive (no result: GALC G270D up)
NNCCc1ccccc1	HTT-AS promoter 4µM!
COc1cc(CNC(=O)c2cc3n(n2)CCCN(Cc2ccc(C)cc2)C3=O)cc(OC)c1OC	HTT prom inh inconclusive
Cc1cc(Nc2nc(N[C@@H](C)c3ccc(F)cc3)c(C#N)cc2F)n[nH]1	HTT prom inh inconclusive (no result: GALC G270D up)
Cc1cc(C)cc(NC(=O)Nc2ccc3nc(N4CCN(C)CC4)cc(C)c3c2)c1	GALC G270D up 18µM
O=C(Nc1nc2cccc(-c3ccc(CN4CCS(=O)(=O)CC4)cc3)n2n1)C1CC1	HTT-AS promoter 24µM (no result: GALC G270D up)
CCCC(=O)N(c1ccc2oc(C)c(C(C)=O)c2c1)S(=O)(=O)c1ccc(C)cc1	none
CCOC(=O)c1c(C)oc2ccc(N(C(=O)Oc3ccccc3)S(=O)(=O)c3ccc(CC)cc3)cc12	none
COc1cccc(Cn2cnc3c2c(=O)n(C)c(=O)n3C)c1	HTT prom inh 14µM
Cc1cc(N2CCN(C)CC2)nc2ccc(NC(=O)Nc3ccc(F)cc3)cc12	none
COc1cc(CN(C(=O)c2cc3ccccc3oc2=O)C2CCS(=O)(=O)C2)cc(OC)c1OC (stereo not given)	HTT-AS promoter inconclusive
O=C(O)c1cccnc1Nc1cccc(C(F)(F)F)c1	none
CCOC(=O)c1c(C)oc2ccc(N(C(=O)c3ccncc3)S(=O)(=O)c3ccc(F)cc3)cc12	HTT prom inh inconclusive
